# Only some compounds are listed: those with a hit (about 7.5% of all), similar ones and a draw of the others.
# NPC1 promoter act = activates the NPC1 promoter; Huh7 NPC1 promoter luciferase reporter, 24 h; Potency, µM (highest dose often 9.22 µM), for inactives: at the highest dose activation, usual class: activators; 320,000 compounds, 2.4% hits; further: % of control where 0% means no effect; nearly all actives have a fitted effect of over 60% in size
#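 Quantitative HTS used a cell-based reporter: Huh7 cells stably bearing the NPC1 promoter upstream of luciferase were treated with compounds for 24 h, and promoter activation was read as luminescence.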
# FLuc counter = firefly luciferase modulation, counter-screen for miR-21 project | purified FLuc, Km substrates, luminescence inhibition | P08659 | 360,000 compounds, 6.9% hits | AID 588342 | Potency, µM (titrated, usually from 57.5 µM), for the others: at the top dose activity change, negative = inhibition, hits mostly inhibitors;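 further: plate controls were vehicle for no effect and reference inhibitor for full effect; nearly all actives have a fitted effect of over 55% in size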
# Target sequence (P08659 whole entry, looked up): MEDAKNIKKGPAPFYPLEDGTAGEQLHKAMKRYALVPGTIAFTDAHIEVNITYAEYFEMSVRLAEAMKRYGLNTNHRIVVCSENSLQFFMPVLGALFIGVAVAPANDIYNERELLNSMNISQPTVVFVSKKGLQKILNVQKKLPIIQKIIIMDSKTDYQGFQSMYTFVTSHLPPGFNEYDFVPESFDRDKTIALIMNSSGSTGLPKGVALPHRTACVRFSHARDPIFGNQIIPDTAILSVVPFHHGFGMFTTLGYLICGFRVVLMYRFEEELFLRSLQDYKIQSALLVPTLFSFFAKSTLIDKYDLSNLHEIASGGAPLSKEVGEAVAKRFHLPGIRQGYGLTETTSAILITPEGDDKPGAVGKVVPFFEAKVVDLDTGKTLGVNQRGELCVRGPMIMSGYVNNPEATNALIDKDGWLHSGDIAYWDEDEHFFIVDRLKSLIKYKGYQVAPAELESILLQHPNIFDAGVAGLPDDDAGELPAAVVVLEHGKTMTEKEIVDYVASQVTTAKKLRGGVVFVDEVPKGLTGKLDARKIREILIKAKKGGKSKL
#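 Purified P. pyralis luciferase, 10 nM final, with Km-level 10 uM D-luciferin and 10 uM ATP in 50 mM Tris acetate pH 7.5, 10 mM Mg acetate, 0.01% Tween-20, 0.05% BSA; 6-point qHTS titration about 60 µM downward; luminescence read.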
# ELG1 genotox = genotoxicity induction in ELG1-luciferase HEK293T cells; Potency, µM (series often up to 46 µM), for the others: at the highest dose activity change, positive = activation, actives largely listed as activators; AID 504466; 330,000 compounds, 1.3% hits; HEK293T ELG1-luciferase reporter, luminescence, 16 h; further: % of control where 0% means no effect; nearly all actives have a fitted effect of over 60% in size
#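 Luminescence read-out: rising ELG1-luciferase signal, reflecting elevated ELG1 protein under genetic stress, flags genotoxic compounds. Cells were treated for 16 hr at 37 °C before ONE-Glo detection.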
# Rab9 prom act = Rab9 promoter activation | Huh7 Rab9 promoter-luciferase reporter, luminescence, 24 h | Potency, µM (titrated, usually from 9.22 µM), for the others: at the highest dose activation, negative = inhibition, hits mostly activators | 320,000 compounds, 2.8% hits | AID 485297; further: % of control where 0% means no effect; nearly all actives have a fitted effect of over 60% in size
#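 Using Huh7 cells stably transfected with Rab9 promoter–luciferase, compounds were incubated 24 h at 37 °C, 5% CO2; luciferase luminescence was read 10 min after reagent addition.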
# SMN2 splice enh = increases expression of the SMN2 splice variant; HEK293 SMN2-luciferase splicing reporter, luminescence, 30-36 h; Potency, µM (doses to about 46.1 µM), for inactives: at the highest dose activity change, positive = activation, usual class: activators; 210,000 compounds, 2.8% hits; further: % of control where 0% means no effect; nearly all actives have a fitted effect of over 55% in size
#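 qHTS luciferase splicing reporter: luminescence rises when SMN2 exon 7 is included in transfected HEK293 cells. Compound exposure lasted 30-36 h at 37C, with 4.5 mM final sodium butyrate as control, followed by a ONE-Glo read.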
# * marks the source's active call; other numbers are inactive results; ? = inconclusive; . = no result shown; [ ] = another dose, or the depositor's remark. The call rests on the fitted dose curve; in most records, active means well fitted curve in the direction sought with a large enough effect; inconclusive means small, poorly fitted or top-dose-only effect, or another doubt; inactive means no such curve, though single readings can be large; an effect the other way counts as inactive or inconclusive. Potency means the concentration at half of the fitted maximal effect.
SMILES,NPC1 promoter act,FLuc counter,ELG1 genotox,Rab9 prom act,SMN2 splice enh
COc1ccccc1N(C)S(=O)(=O)c1ccc(Cl)c(C(=O)NNC(=O)c2ccccc2O)c1,11%,17µM*,-7%,-2%,.
Cc1ccccc1-c1nc2sc3c(c2c(=O)n1N)CCCC3,18%,6.7µM*,2.9µM*,23%,-60%
CCOc1cccc2sc(NN)nc12,-2%,?,7%,-3%,-18%
COc1cccc2c1cc1c(=O)n(CC(=O)N3CCN(c4ccccc4F)CC3)nc(C)n12,.,3%,.,.,-1%
CC1CCCN(C(=S)Nc2ccc(Nc3ccccc3)cc2)C1 (centres undefined),28%,?,7%,3.5µM*,.
COc1ccc(N2CCN(C(=O)CSc3ncccc3-c3nc4ccccc4[nH]3)CC2)cc1,8%,11µM*,3%,-2%,-31%
COc1ccc(-c2csc(NC(=O)c3cccs3)c2C(=O)O)cc1OC,13%,24µM*,-3%,15%,16%
O=C(COC(=O)C1CC1)Nc1ccc(N=Nc2ccccc2)cc1,3.5µM*,?,21µM*,0.63µM*,6.3µM*
CCC(=O)/C=C1/Sc2ccccc2N1CC,-1%,-14%,-3%,-3%,-5%
Cc1cc2c(NC(=O)Nc3ccccc3)cccc2nn1,-2%,-15%,?,1%,.
COC(=O)c1ccc(CN2C(=O)NC(Cc3c[nH]c4ccccc34)C2=O)cc1 (centres undefined),26%,2%,6%,?,.
O=C(CCOc1ccccc1)NNC(=O)c1ccccc1,.,.,5%,.,.
O=C(COC(=O)c1cccc(NC(=O)c2ccc(Br)cc2)c1)c1ccc(Cl)cc1,.,2.7µM*,.,.,?
CC(=O)c1ccc(NC(=O)Cc2cccs2)cc1,2.8µM*,?,?,2.5µM*,.
Cc1csc(NC(=O)CSc2nnc(NC(=O)COc3ccccc3)s2)n1,6%,2.1µM*,8%,12%,26%
Cc1cccn2c(=O)c(C(=O)NCCc3ccccc3)c(O)nc12,.,?,.,.,5%
Cc1c(C(=O)Nc2nccs2)oc2ccc(Br)cc12,.,.,9.2µM*,.,.
COCOc1c2c(c(OCOC)c3c(OCOC)cccc13)/C(=N/NS(C)(=O)=O)C1=C2CCCC1,.,.,.,.,0%
Nc1ncnc2nc(Sc3ccc(Cl)cc3)[nH]c12,-2%,-2%,1%,-4%,-27%
COc1ccccc1OCCCn1c(=O)sc2ccccc21,14%,15µM*,12%,29%,18%
COc1ccc(C(=O)Nc2scc(-c3ccc(Cl)cc3Cl)c2C(N)=O)cc1,2.8µM*,4.8µM*,-1%,3.2µM*,-9%
Cc1cc(C)n(-c2nc(NCCCO)c3c4c(sc3n2)CCCC4)n1,20%,21µM*,6%,16%,-48%
COc1ccc(/C=C(\C#N)c2nc3ccccc3n2C)c(OC)c1,.,24µM*,.,.,24%
CCc1c(C(=O)NNC(=S)NC2CCCCC2)csc1C,17%,-2%,-3%,22%,1.6µM*
Cn1c(=O)c2nc(SCC(=O)Nc3cc(Cl)cc(Cl)c3)n(C)c2n(C)c1=O,.,-4%,.,.,.
SMILES,NPC1 promoter act,FLuc counter,ELG1 genotox,Rab9 prom act,SMN2 splice enh
Cc1cc(C)n(C(=O)CNC(=O)Cc2ccccc2)n1,0%,-2%,9%,3%,7%
O=C(Nc1ccc(C(F)(F)F)cc1)N1CCN(c2ccnc3cc(Cl)ccc23)CC1,-1%,4%,-6%,-2%,.
CC(NC(=O)c1ccc2c(c1)sc1nc(-c3ccccc3)cn12)C12CC3CC(CC(C3)C1)C2 (centres undefined),.,0%,.,.,.
Cc1ccc(C(=O)Nc2ncc([N+](=O)[O-])s2)cc1,0.032µM*,0.12µM*,?,0.025µM*,.
CC(C)NC(=O)c1ccc(-c2ccccc2C(F)(F)F)o1,22%,?,10%,25%,?
CCN(CC)c1ccc(/C=C/C(=O)c2ccc(Br)cc2)cc1,-10%,17µM*,1%,-2%,-3%
O=C(NC1=NCCS1)c1ccc(-c2ccc(Cl)cc2)o1,2µM*,1.9µM*,2.1µM*,2µM*,13µM*
CCCCn1nc(NC(=O)CCC)c2cc3cc(OC)ccc3nc21,20%,-2%,7%,4%,.
CC(=O)N(Cc1cccnc1)c1nc2c(C)cc(C)cc2s1,.,-16%,.,.,.
CCCOc1ccc(C2c3c(oc4ccccc4c3=O)C(=O)N2c2nc(C)c(C(=O)OCC)s2)cc1 (centres undefined),.,1%,.,.,0%
COc1ccc(C)cc1NC(=O)CSc1ncc2c(n1)-c1ccc(Cl)cc1N(Cc1ccccc1)S2(=O)=O,.,-4%,.,.,.
O=C(COc1ccc2ccc(=O)oc2c1)Nc1ccc2c(c1)OCCO2,2%,9.5µM*,8%,27%,12%
C[C@]12C[C@@](C)(C=C1/C=C/c1ccc(C(F)(F)F)cc1)C(=O)C[C@H]2c1ccc(C(F)(F)F)cc1,.,.,.,.,4%
CCN(c1ccc(C)cc1)S(=O)(=O)c1nnc(NC(=O)c2ccco2)s1,2%,0%,0%,-15%,.
CC(C)(C)c1ccc(C(=O)NC(=S)NCC2CCCO2)cc1 (centres undefined),7%,27µM*,4%,12%,.
Cc1ccc(-c2nnc(SCc3ccccc3C#N)o2)cc1,.,0.34µM*,.,.,2.2µM*
Oc1ccc(Br)cc1C=Nc1ccc(Cl)cc1,2%,?,3%,-1%,-39%
O=C(O)COc1ccc(/C=N/Nc2nc(Nc3ccccc3)nc(N3CCCCC3)n2)cc1,-4%,0.67µM*,-2%,0%,11%
Cc1noc(C)c1NC(=O)N(C)C[C@H]1Oc2c(NC(=O)Nc3ccc4c(c3)OCO4)cccc2C(=O)N([C@H](C)CO)C[C@@H]1C,.,.,0%,.,.
O=C(O)c1cccc(NC(=O)c2ccc(CN3C(=O)c4ccccc4C3=O)cc2)c1,2%,12µM*,0%,8%,.
CC(C(=O)NCc1cccc(Br)c1)n1ncn2cccc2c1=O (centres undefined),.,13µM*,.,.,.
C=CC[C@@H](CC(=O)OC(C)(C)C)C(=O)OC[C@H]1CCCN1C(=O)[C@@H](CC=C)CC(=O)N(CCO)Cc1ccccc1,.,.,-4%,.,.
C=CCOc1c(Br)cc(/C=C2/NC(=S)N(C(C)=O)C2=O)cc1OC,0%,1.5µM*,23%,-3%,9%
O=C1CS/C(=C/C(=O)c2cccc(Cl)c2)N1,5%,?,14%,1%,10%
CC(=O)c1cc2ccc(O)cc2oc1=O,0%,0%,2%,-7%,.
CC(=O)c1cc(F)c(N2CCN(C(=O)c3ccco3)CC2)cc1C,10%,-18%,19%,8%,13%
Cn1c(COc2ccccc2)nnc1SCC(=O)NC1CCCC1,-3%,1%,-6%,-3%,.
Cc1ccc(NC(=O)CSc2nnc(N)s2)cc1S(=O)(=O)N1CCOCC1,-5%,-12%,0%,-6%,.
O=C(/C=C/c1ccc(S(=O)(=O)NCc2ccco2)cc1)NCc1ccccc1Cl,-5%,-1%,2%,8%,.
COc1cc(Cl)ccc1OCc1cc(C(=O)N2C[C@H]3CC[C@H]2C3)no1,3.5µM*,8.5µM*,8.2µM*,1.4µM*,.

# Bioassay records: PubChem, National Center for Advancing Translational Sciences (NCATS)
